12 molecules from PubChem BioAssay (NCATS) can be followed below.

For assay [1], the target named is Arylsulfatase A (Homo sapiens) (UniProt P15289). Briefly: qHTS screen for enhancers of Arylsulfatase A (ASA1): LOPAC Validation Assay (AID 720538). The procedure, abridged: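 SV40-transformed fibroblasts from an MLD patient (ASA-I179S) were treated with compound for 48 h at 37 C. They were then lysed with 0.5 mM pNCS substrate (final) for 14 h at room temperature and stopped with NaOH; signal read by fluorescence (Ex 525/Em 598 nm), with increase denoting enhanced activity.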
Chain of Arylsulfatase A (Homo sapiens) (P15289 whole entry, looked up): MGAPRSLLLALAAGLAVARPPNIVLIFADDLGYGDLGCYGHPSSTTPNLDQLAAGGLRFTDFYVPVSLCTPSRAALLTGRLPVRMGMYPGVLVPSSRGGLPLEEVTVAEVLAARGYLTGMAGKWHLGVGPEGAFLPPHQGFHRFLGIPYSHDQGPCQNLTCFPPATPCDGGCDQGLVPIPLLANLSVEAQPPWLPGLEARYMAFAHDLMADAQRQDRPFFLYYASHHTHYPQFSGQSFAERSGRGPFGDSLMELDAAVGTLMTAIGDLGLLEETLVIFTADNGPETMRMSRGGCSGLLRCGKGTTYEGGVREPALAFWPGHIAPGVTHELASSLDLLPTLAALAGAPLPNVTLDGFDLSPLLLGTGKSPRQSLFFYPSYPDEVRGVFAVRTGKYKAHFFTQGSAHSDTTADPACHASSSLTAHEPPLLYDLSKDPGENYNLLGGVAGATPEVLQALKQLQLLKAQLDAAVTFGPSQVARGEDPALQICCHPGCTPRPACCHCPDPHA
(In general: In qHTS, concentration-response curves come from the screen itself.)

Assay [2] can be described thus: qHTS for compounds that reverse cellular toxicity of Amyloid beta (A-beta) peptide in yeast: LOPAC Validation Assay (AID 720559).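 Further: plate controls were DMSO for no effect and equimolar ferric chloride plus clioquinol rescue for full effect.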 To be noted: Potency: rescue of growth toxicity. In short, it runs like this:
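Yeast expressing toxic A-beta grown with pinned compounds at 30 C for 48 hr. Growth measured as absorbance at 600 nm; data normalized to DMSO and to an equimolar FeCl3/clioquinol mixture as positive control.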

Assay [3] in a line: qHTS for Activators of Parkin Expression: LOPAC Validation Assay (NLuc Reporter) (AID 720572). The procedure, abridged:
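NLuc signal, read 10 min after reagent and following a prior FLuc read, is normalized to DMSO (0) and positive controls (100%). Cells: neuronal Parkin-promoter coincidence reporter line; compounds tested 7-point, 24 h, 37 C, 5% CO2.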

Assay [4] can be described thus: qHTS for Activators of Parkin Expression: LOPAC Validation Assay (FLuc Reporter) (AID 720573). The procedure, abridged: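 Neuronal cell line stably expressing FLuc/NLuc coincidence reporter under the Parkin promoter, 1,500 cells/well, dosed 24 h after seeding in 7-point series for 24 h at 37 C. FLuc luminescence read; normalized to DMSO and positive control (100%).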

Assay [5] has as its target T1, Hexokinase-4 (Homo sapiens) + Glucokinase regulatory protein (Homo sapiens) (UniProt P35557+Q14397). Briefly: qHTS assay for inhibitors of recombinant human GCK-GKRP interaction: Diaphorase-coupled assay (AID 743205). In short, it runs like this:
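Compounds pre-incubated 20 min with substrate, then 10 nM GST-GCK with 10 nM FLAG-GKRP added. GCK activity coupled via G6PDH and diaphorase to resorufin (5 mM glucose, 0.4 mM ATP, 0.15 mM NADP+, pH 7.6), read kinetically over 30 minutes at Ex 525/Em 590 nm.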

The target of assay [6] is T1, Hexokinase-4 (Homo sapiens) + Glucokinase regulatory protein (Homo sapiens). Briefly: qHTS assay for inhibitors of recombinant human GCK-GKRP interaction: ADP-Glo assay (AID 743206).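 Further: plate controls were DMSO plus enzyme for no effect and no enzyme for full effect.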 The procedure, abridged: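 Pin-transferred compounds meet a 15 nM GST-GCK/15 nM FLAG-GKRP/2 uM S6P mix (dispense concentrations). ATP is then added to 0.4 mM final with 5 mM glucose, and the reaction runs 60 min at room temperature. ADP is quantified luminescently.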

A short description of assay [7]: qHTS Assay for Identifying Gametocytocidal Compounds (AID 743244). Further: potency means the concentration at half of the fitted maximal effect.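 On max response: on the % scale 0 is the no-effect control and ±100 the full control effect; actives lower the fluorescent signal which means gametocytes are killed.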 As to conditions: P. falciparum 3D7 stage III-V gametocytes, alamarBlue, 72 h; max response: stronger effect = lower value. The procedure, abridged: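 Late gametocytes (III–V), P. falciparum 3D7; 72 h drug, then 24 h alamarBlue; resazurin reduction read by fluorescence.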
The target in assay [8] is T1, Hexokinase-4 (Homo sapiens) + Glucokinase regulatory protein (Homo sapiens). The assay can be described thus: qHTS assay for inhibitors of recombinant human GCK-GKRP interaction: HTRF assay (AID 743207).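 Further: 0% = DMSO with GCK present and -100% = DMSO wells lacking GCK.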 The procedure, abridged:
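HTRF binding of 5 nM GST-GCK and 5 nM FLAG-GKRP with 2 uM S6P in pH 7.1 Hepes buffer (MgCl2, KCl, DTT, Tween 20, BSA). Anti-FLAG XL665 and anti-GST donor added, 60 min at room temperature; 665/615 nm read, normalized to with- and without-GCK controls.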

Assay [9] is described as follows: qHTS profiling for inhibitors of Plasmodium falciparum (3D7) proliferation (AID 743322).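 Further: infected erythrocytes exposed to compound for 72 h before lysis; 100% = DMSO vehicle wells and 0% = 0.29 µM artemisinin.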 As to conditions: P. falciparum 3D7 proliferation; at 28.7 µM (top of the series) unless noted. The procedure, abridged: (§1)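 Parasite DNA was quantified by SYBR Green I fluorescence (ex 485, em 535 nm) after overnight lysis in saponin/Triton buffer at room temperature. Cultures at 0.3% parasitemia and 2.5% hematocrit were first exposed to compound for 72 h at 37 C; signals were normalised to artemisinin (0.29 uM) and vehicle wells.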

Assay [10] is described as follows: qHTS profiling for inhibitors of Plasmodium falciparum (DD2) proliferation (AID 743323; call rule not given here). To be noted: lower = more inhibition; at 28.7 µM (top of the series) unless noted. In short, it runs like this: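 1536-well qHTS; infected RBCs 0.3% parasitemia/2.5% Hct final; cpd 72 h 37 C 5% CO2; lysis buffer + SYBR Green I, o/n RT dark; FI 485/535; norm. to 0.29 uM artemisinin and DMSO, plate-stack corrected.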

A short description of assay [11]: qHTS profiling for inhibitors of Plasmodium falciparum (HB3) proliferation (AID 743324).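 Further: 100% = DMSO vehicle wells and 0% = artemisinin-treated control wells.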 As to conditions: Plasmodium falciparum HB3 blood-stage proliferation; at 28.7 µM (top of the series) unless noted. In short, it runs like this: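 SYBR Green fluorescence (485 ex/535 em) of lysed cultures, incubated overnight at room temperature in the dark, quantifies parasite DNA. Infected erythrocytes at 0.3% parasitemia and 2.5% hematocrit were exposed 72 h; values normalized to DMSO and 0.29 uM artemisinin controls.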

Assay [12] can be described thus: qHTS profiling of the MIPE4 collection as inhibitors of Plasmodium falciparum (3D7) proliferation (AID 743344; call rule not given here;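 further: scaled between DMSO vehicle wells and 0.29 µM artemisinin as full inhibition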). As to conditions: P. falciparum 3D7 in erythrocytes, SYBR Green DNA fluorescence, 72 h; at 28.5 µM (top of the series). The procedure, abridged: as §1
A short description of assay [13]: qHTS profiling of the MIPE4 collection as inhibitors of Plasmodium falciparum (DD2) proliferation (AID 743345; call rule not given here). To be noted: P. falciparum Dd2 in erythrocytes, SYBR Green DNA, 72 h; at 28.5 µM (top of the series). The procedure, abridged:
as §1

Assay [14] is described as follows: qHTS profiling of the MIPE4 collection as inhibitors of Plasmodium falciparum (DD2) proliferation (Rep 2) (AID 743346; call rule not given here). To be noted: P. falciparum Dd2 in erythrocytes, SYBR Green DNA, 72 h; at 28.5 µM (top of the series). In short, it runs like this: as §1
Assay [15] in a line: qHTS profiling of the MIPE4 collection as inhibitors of Plasmodium falciparum (HB3) proliferation (AID 743347; call rule not given here;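 further: plate controls were DMSO vehicle wells for no effect and artemisinin wells for full effect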). To be noted: P. falciparum HB3 in erythrocytes, SYBR Green DNA, 72 h; at 28.5 µM (top of the series). In short, it runs like this:
as §1

SMILES strings stand for the structures. Records with an inconclusive call do not appear. The source made the active and inactive calls. Unless noted, the call rests on the fitted dose curve; in most records, active means well fitted curve in the direction sought with a large enough effect; inconclusive means small, poorly fitted or top-dose-only effect, or another doubt; inactive means no such curve, though single readings can be large; an effect the other way counts as inactive or inconclusive.

T1 sequence (P35557 whole entry, looked up): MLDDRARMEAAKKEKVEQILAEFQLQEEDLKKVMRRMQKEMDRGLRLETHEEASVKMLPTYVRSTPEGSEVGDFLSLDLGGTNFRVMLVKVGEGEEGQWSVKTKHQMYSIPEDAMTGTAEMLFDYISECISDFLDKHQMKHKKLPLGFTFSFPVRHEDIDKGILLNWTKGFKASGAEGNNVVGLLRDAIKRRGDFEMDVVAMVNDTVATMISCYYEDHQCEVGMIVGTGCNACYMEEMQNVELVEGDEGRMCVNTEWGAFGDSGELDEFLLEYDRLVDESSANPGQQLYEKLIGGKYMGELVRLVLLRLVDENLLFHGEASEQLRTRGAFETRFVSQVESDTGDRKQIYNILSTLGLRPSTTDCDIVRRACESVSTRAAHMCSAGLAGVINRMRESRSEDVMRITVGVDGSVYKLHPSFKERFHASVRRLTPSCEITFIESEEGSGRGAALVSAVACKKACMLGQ
T1 sequence (Q14397 whole entry, looked up): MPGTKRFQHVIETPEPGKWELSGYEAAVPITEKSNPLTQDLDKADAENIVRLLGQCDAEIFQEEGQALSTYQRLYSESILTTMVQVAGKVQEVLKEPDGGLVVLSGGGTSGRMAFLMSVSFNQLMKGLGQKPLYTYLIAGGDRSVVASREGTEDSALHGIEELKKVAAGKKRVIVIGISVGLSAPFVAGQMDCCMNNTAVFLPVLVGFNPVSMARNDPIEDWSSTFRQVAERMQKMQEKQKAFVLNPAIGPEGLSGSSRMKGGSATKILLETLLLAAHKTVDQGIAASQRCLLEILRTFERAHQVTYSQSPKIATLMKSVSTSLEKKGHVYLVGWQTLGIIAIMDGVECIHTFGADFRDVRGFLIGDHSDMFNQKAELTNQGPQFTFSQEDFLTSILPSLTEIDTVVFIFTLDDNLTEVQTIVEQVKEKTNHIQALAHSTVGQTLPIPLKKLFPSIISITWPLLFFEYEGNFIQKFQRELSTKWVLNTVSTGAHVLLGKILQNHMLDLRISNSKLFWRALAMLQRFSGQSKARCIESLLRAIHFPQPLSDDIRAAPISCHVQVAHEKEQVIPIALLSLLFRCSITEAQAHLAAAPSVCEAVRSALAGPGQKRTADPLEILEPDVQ

With `CC1(C)CCC=[N+]1[O-]`, the Potency entry in assay [1], in assay [2], in assay [3], in [4] and in assay [6] was “inactive” in each case. Also, the outcome in [5] was inactive. The max response in assay [7] was 7.42% (inactive).

For the molecule `CC(C)ON([C@@H](C(=O)NO)C(C)C)S(=O)(=O)c1ccc(-c2ccccc2)cc1`, the Potency result in [1], in [2], in assay [3], in assay [4] and in assay [8] was “inactive” in each case. The result in assay [5] was inactive.

Take `CO/S(=N\S(=O)(=O)c1ccc(Cl)cc1)c1ccc([N+](=O)[O-])cc1` (stereo not drawn): the Potency result in [1], in assay [2], in assay [3], in assay [4] and in assay [6] was “inactive” in each case. Besides, the result in assay [5] was inactive. Besides, the max response in assay [7] was 19.6% (inactive).

For `Cn1ncc(S(=O)(=O)Cc2ccccc2)c(Br)c1=O`, the Potency result in [1], in assay [2], in assay [3], in assay [4], in [6] and in [8] was “inactive” throughout. Further, in assay [5], the result was inactive. Besides, the max response in assay [7] was 25.3% (inactive).

As for `O=Nc1ccc2oc(=O)ccc2c1`, the Potency result in assay [1], in assay [2], in [3], in assay [4], in assay [6] and in assay [8] was “inactive” in each case. Besides, in [5], the outcome was inactive. For the same molecule, the Potency in assay [7] was 1780 nM (active).

For `Clc1ccc(N2CCN(Cc3c[nH]c4ncccc34)CC2)cc1`, the Potency result in assay [1], in assay [2], in assay [3], in [4] and in assay [8] was “inactive” in each case. Besides, the result in assay [5] was inactive.

Take `COc1cccc(OC)c1OCCNCC1COc2ccccc2O1` (stereo not drawn): the Potency entry in assay [1], in assay [2], in assay [3], in assay [4], in assay [6] and in assay [8] was “inactive” throughout. The outcome in [5] was inactive. Further, the max response in assay [7] is 16.7% (inactive).

As for `CCCCCCCCCCCCCCCCCC(=O)OC(CC(=O)O)C[N+](C)(C)C` (stereo not drawn), the Potency result in [1], in assay [2], in assay [3], in assay [4] and in [6] was “inactive” throughout. Further, the outcome in assay [5] was inactive. Also, the max response in [7] was -2.89% (inactive).

For `CC(C)NC[C@@H](O)c1ccc(O)c(O)c1`, the Potency entry in assay [1], in [2], in [3], in [4], in [6] and in assay [8] was “inactive” in each case. Further, the result in assay [5] was inactive. In [7], the max response is 19.2% (inactive).

For the molecule `N=C(N)SCCc1ccc(CCSC(=N)N)cc1`, the Potency entry in assay [1], in assay [2], in assay [3], in [4] and in assay [6] was “inactive” each time. Also, the result in [5] was inactive. The max response in [7] is 24% (inactive).

`C=C[C@@H]1CN2CC[C@@H]1C[C@H]2[C@H](O)c1ccnc2ccc(OC)cc12`: the Potency entry in assay [1], in assay [2], in [3], in [4] and in assay [6] was “inactive” throughout. In assay [5], the result was inactive. Moreover, the Potency in assay [7] was 296 nM (active). This molecule also showed a remaining parasite growth % (stronger effect = lower value) in [9] of 0.99%. Further, the activity, percent of control in assay [10] is 1.73%. The same molecule returned a remaining proliferation (% of control), lower = more inhibition in [11] of 1.02%. This molecule also gave a parasite growth, % of DMSO control in assay [12] of 6.67%. This molecule also showed a parasite growth remaining, % of DMSO control (lower = more inhibition) in [13] of 9.34%. This molecule also showed a parasite growth, % of control (lower = inhibition) in assay [14] of 20.6%. In addition, the growth, % of control in [15] amounted to 5.53%.

Consider `Cc1ccccc1CNc1ncnc2c1ncn2C1OC(CO)C(O)C1O` (stereo not drawn), for which the Potency result in assay [1], in assay [2], in [3], in assay [4] and in assay [6] was “inactive” each time. The outcome in assay [5] was inactive. For the same molecule, the max response in assay [7] was 21.1% (inactive).
